Data on 24 molecules can be found in PubChem BioAssay.

The nature of this experiment: RPMI8226 myeloma cell viability, profiling panel, resazurin fluorescence, basal, 24 h, PK04 Diversity Set (AID 1180).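 Further: RPMI8826 multiple myeloma cell line at 5000 cells per well; test concentration not given here.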 Particulars: higher = more signal.
`CCCCCN1CC=CC23O[C@@H]4/C=C\CCCOC(=O)C4[C@H]2C(=O)N(C(C)CO)[C@@H]3C1=O` (some centres undefined) returned a z-score of 0.541.
With `COc1ccc([Si](C)(C)[C@@H]2[C@@H](CCO)O[C@]3(C(=O)N(Cc4cccc(NC(=O)[C@H](C)O)c4)c4ccccc43)[C@H]2C)cc1` the figure was -6.22; with `Cc1ccc(S[C@]2(C(=O)NCc3ccccc3)CC(=O)N(C3CCCCC3)[C@@H]2c2ccc(CO)cc2I)cc1`, -2.24; with `CC(C)c1ccc(NN2C(C(O)c3ccc(F)cc3)C=CC3C(=O)N(c4ccccc4)C(=O)C32)cc1` (centres undefined), -0.895.
Under `COC(=O)[C@@]1(Cc2ccccc2)[C@H]2c3cc(C(=O)N4CCCC4)n(CCc4ccccn4)c3C[C@H]2CN1C(=O)c1ccccc1` stands 0.157; under `CCCN1C(=O)[C@]2(Cc3ccccc31)N=C(c1ccc(OCCCO)cc1)O[C@@H]2c1ccccc1`, -0.804.
As for `O=C1[C@H]2C=C(I)[C@H](C[C@@H]2OCCOCCO)[C@@]12CO2`, the z-score is -0.244.
Under `CCCCCCc1nc(Cc2cc(OC)c(OC)c(OC)c2)cc2c1[Si](C(C)C)(C(C)C)OC2` stands -0.295.
`COC(=O)C(CC#Cc1ccc2c(c1)[C@]1(C(=O)N2)[C@H](c2ccc(O)cc2)N2[C@H](c3ccccc3)[C@H](c3ccccc3)OC(=O)[C@H]2[C@@H]1C(=O)NC[C@H](O)c1ccccc1)C(=O)OC` returned a z-score of -1.37.
With `COCCOC(=O)N1C(=O)[C@@]2(c3cc(C#CC4=CCCCC4)ccc31)[C@H](c1ccccc1OCCO)N1[C@H](c3ccccc3)[C@H](c3ccccc3)OC(=O)[C@H]1[C@@H]2C(=O)N1CCN(c2ncccn2)CC1` the figure was 0.0816; with `O[C@@H](Cc1ccccc1)[C@@H](/C=C/C1CC1)N(CC#Cc1ccccc1)Cc1ccccc1Br`, 2.14.
In the case of `COc1cc2c(cc1O)C=[N+](Cc1sc3ccccc3c1Cl)CC2`, the z-score was -0.496.
Under `COc1ccc(C#Cc2ccc3c(c2)[C@]2(C(=O)N3)[C@H](C(=O)O)[C@H]3C(=O)O[C@H](c4ccccc4)[C@H](c4ccccc4)N3[C@@H]2c2ccc(O)cc2)cc1` stands -0.152.
Under `Cn1cccc1C(O)C1C=CC2C(=O)N(c3ccccc3)C(=O)C2N1Nc1ccccc1` (centres undefined) stands 0.0611; under `Cc1ccc(F)cc1S(=O)(=O)N[C@@H]1CCN(Cc2ccc(Br)cc2)C1`, 0.264; under `CC1CC/C=C\[C@H]2OC34C=CCN(Cc5ccccc5)C(=O)[C@H]3N(C(CO)C(C)C)C(=O)[C@@H]4C2C(=O)O1` (some centres undefined), 0.775.
On to `CCOC(=O)C1=C[C@@H](C(C)C)N(S(=O)(=O)c2ccc(C)cc2)[C@H]1c1ccc(C(F)(F)F)cc1`, for which the z-score was -1.58.
With `COCCCNC(=O)[C@@]1(Sc2ccc(C)cc2)CC(=O)N(C2Cc3ccccc3C2)[C@@H]1c1ccc(CO)cc1` the figure was 0.222; with `C[N+](C)(C)CCCC[C@@H]1NC(=O)[C@@H]2C[C@H](C(=O)NCCCCCCN)[C@H](c3cccc(OCCO)c3)N2C1=O`, -1.3; with `C=CCC(OC(C)=O)[C@@H]1[C@@H](N(Cc2ccc(-c3ccccc3)cc2)C(=O)c2ccc(-c3ccccc3)cc2)c2cc(OCCCO)ccc2N1C(=O)c1ccc2ccccc2c1` (some centres undefined), -0.205.
As to `CC1CC/C=C\[C@H]2OC34C=CCN(C(C)C)C(=O)[C@H]3N(CCO)C(=O)[C@@H]4C2C(=O)O1` (some centres undefined), the z-score was determined as 0.838.
In turn, `CCCNC(=O)[C@@H]1c2ccccc2C(=O)N(Cc2ccc(OC(F)(F)F)cc2)[C@H]1c1ccc(CO)cc1` registered a z-score of 0.584.
Molecule `CC(C)NC(=O)[C@@]1(C)c2ccccc2C(=O)N(Cc2ccc(OC(F)(F)F)cc2)[C@H]1c1ccc(CO)cc1` yielded a z-score of 0.959.
The molecule `COc1ccc(CCNC(=O)[C@@]2(Cc3ccccc3I)c3ccccc3C(=O)N(C3CCCCC3)[C@H]2c2ccc(CO)cc2)cc1` registered a z-score of -0.0337.
